# Data published in PubChem BioAssay AID720 (The Scripps Research Institute Molecular Screening Center, 2007).
# Out of some 97,000 compounds screened, about 140 (0.14%) were called active.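 Rule for the calls: active = inhibition above the screen-wide mean inhibition plus 3 SD (cut at about 15% in these data); inactive = the rest.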 The entries come from a sample that favours actives as a whole.
# Target: Ephrin type-B receptor 4 (Homo sapiens) (UniProt P54760)
# Assay: blockers of EphB4 ligand binding – biochemical, TNYL-RAW peptide probe, fluorescence polarization, primary screen (AID 720);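 note: 0% = DMSO wells and 100% = excess unlabeled TNYL-RAW peptide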
# Conditions: EphB4 LBD / TNYL-RAW-Alexa532 peptide, at 7 µM, hits give high values
# Ephrin type-B receptor 4 (Homo sapiens), sequence (P54760 whole entry, looked up): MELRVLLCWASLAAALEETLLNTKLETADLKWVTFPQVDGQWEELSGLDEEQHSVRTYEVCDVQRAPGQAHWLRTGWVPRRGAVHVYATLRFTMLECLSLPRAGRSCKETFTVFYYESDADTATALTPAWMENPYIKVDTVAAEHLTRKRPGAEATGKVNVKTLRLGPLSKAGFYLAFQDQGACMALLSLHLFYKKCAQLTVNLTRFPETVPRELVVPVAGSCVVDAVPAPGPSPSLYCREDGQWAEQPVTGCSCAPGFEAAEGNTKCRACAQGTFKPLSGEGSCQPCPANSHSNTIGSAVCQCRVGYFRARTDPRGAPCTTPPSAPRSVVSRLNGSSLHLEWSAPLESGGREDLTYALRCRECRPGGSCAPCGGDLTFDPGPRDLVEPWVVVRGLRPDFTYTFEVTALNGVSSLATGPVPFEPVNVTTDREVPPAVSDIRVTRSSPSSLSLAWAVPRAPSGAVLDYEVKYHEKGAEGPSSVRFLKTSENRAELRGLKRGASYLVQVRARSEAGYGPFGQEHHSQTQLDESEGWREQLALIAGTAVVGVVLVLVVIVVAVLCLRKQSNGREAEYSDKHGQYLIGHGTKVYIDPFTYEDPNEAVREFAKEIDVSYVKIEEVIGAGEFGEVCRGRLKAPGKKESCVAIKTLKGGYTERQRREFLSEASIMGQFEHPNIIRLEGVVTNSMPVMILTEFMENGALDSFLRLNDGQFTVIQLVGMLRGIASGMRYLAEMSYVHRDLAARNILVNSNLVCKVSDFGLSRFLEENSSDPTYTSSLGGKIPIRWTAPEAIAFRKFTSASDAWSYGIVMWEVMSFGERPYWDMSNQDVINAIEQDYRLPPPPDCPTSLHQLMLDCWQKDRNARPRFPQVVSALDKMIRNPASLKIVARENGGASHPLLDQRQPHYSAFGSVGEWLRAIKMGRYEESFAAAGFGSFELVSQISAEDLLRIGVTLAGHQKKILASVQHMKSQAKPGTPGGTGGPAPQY
row,SMILES,inhibition
1,CCCCCCC12CCC(C(=O)O)(CC1)CC2,-4.95% (inactive)
2,CC(C)CNC(=O)CC(c1ccccc1)c1c(O)ccc2ccccc12 (stereo unspecified),2.89% (inactive)
3,CCc1cccc2c(C=C(C#N)C#N)cn(CC(=O)N3CCCCC3)c12,-0.37% (inactive)
4,O=[N+]([O-])c1ccc(C=Nc2ccc(Cl)cc2Cl)s1,-0.13% (inactive)
5,Cc1cc(Nc2ccccc2)nc(N)n1,-7.64% (inactive)
6,Cc1ccc(-c2nn(-c3ccccc3)cc2/C=N/NC(=O)c2ccc3c(c2)OCO3)cc1,-6.96% (inactive)
7,Cc1c(NC(=O)/C=C/C(=O)O)cccc1[N+](=O)[O-],-6.42% (inactive)
8,O=S(=O)(N/N=C\c1cccn1-c1ccccc1)c1ccc2ccccc2c1,-8.09% (inactive)
9,O=C(CN1CCN(c2ccc(Cl)cc2)CC1)N1CCCC1,4.82% (inactive)
10,Cn1c(CO)cnc1SCc1ccccc1,3.71% (inactive)
11,CCOCc1nnc(NC(=O)CSc2ccc(C)cc2)s1,1.51% (inactive)
12,CCC(C)(C(=O)NC1CCCCC1)N(C)C(=O)c1ccc2c(c1)OCO2 (stereo unspecified),3.83% (inactive)
13,O=C(NCc1ccccc1Cl)c1csc2c1CCCCC2,2.57% (inactive)
14,CCOc1cc(C(=O)Nc2c(C)ccc3nsnc23)cc(OCC)c1OCC,-8.62% (inactive)
15,CC1=CC(C)(C)Nc2ccc(OC(=O)C(Cc3ccccc3)N3C(=O)C4CCCCC4C3=O)cc21 (stereo unspecified),-0.93% (inactive)
16,Cc1ccc(/C=N\n2c(-c3ccccc3)n[nH]c2=S)s1,-7.78% (inactive)
17,Cc1cccc(NC(=O)c2ccc(OCC(=O)NCc3ccccc3)cc2)c1C,0.02% (inactive)
18,CNC(=O)CN1C(=O)c2ccccc2S1(=O)=O,-4.4% (inactive)
19,CCC1CCCCN1C(=O)Nc1cccc(NC(=O)N2CCCCC2CC)c1 (stereo unspecified),16.1% (active)
20,O=C1Nc2cc(Cl)c(Cl)cc2N(O)N1c1cc(Cl)cc(Cl)c1,2.41% (inactive)
21,COc1cccc2c1OCC1COc3c(c(=O)n(C)c(=O)n3C)C21 (stereo unspecified),5.25% (inactive)
22,CC(C)c1ccc(N2CCN(C(=O)c3ccccc3NC(=O)/C=C(\C(=O)O)c3ccccc3)CC2)cc1,-2.32% (inactive)

row,SMILES,inhibition
1,CCOc1ccc(Nc2nc(Cc3nnc(SCC(=O)c4ccc(C)cc4)o3)cs2)cc1,2.63% (inactive)
2,NC(=O)c1c(NC(=O)CSc2nnc(-c3ccco3)n2N)sc2c1CCCC2,0.73% (inactive)
3,N=c1c2c3c(sc2nc2n1CCCCC2)CCCC3,6.43% (inactive)
4,CCN(CC)C(=O)CN(c1cccc(OC)c1)S(=O)(=O)c1ccc(C)cc1,-6.83% (inactive)
5,O=C(c1cc2sccc2n1Cc1ccc(F)cc1)N1CCc2ccccc21,4.78% (inactive)
6,O=C(N/N=C\c1cccc(Br)c1)c1ccccc1-n1cccc1,1.13% (inactive)
7,O=[N+]([O-])c1ccc(N2CCN(S(=O)(=O)c3ccc4ccccc4c3)CC2)cc1NCc1ccco1,0.12% (inactive)
8,c1ccc(-c2nc(NCc3ccco3)c3ccccc3n2)cc1,4.23% (inactive)
9,CCCCNC(=O)CSc1nc2n[nH]c(C)c2c(=N)n1-c1cccc(Cl)c1C,6.52% (inactive)
10,Cc1ccc(SC(=O)COc2ccc(C)c(C)c2)cc1,3.52% (inactive)
11,COC(=O)c1ccc(S(=O)(=O)N2CCC(c3nc4ccccc4o3)CC2)cc1,2.06% (inactive)
12,CCCc1noc2c1/C(=N\O)CCC2,7.69% (inactive)
13,O=C(CCC(=O)OCc1cccc(C(=O)Oc2ccccc2)c1)Nc1cccc2ccccc12,3.74% (inactive)
14,Cc1cccc(NC(=S)Nc2ccc(Br)cc2)c1,1.26% (inactive)
15,Cc1[nH]n(-c2ccccc2)c(=O)c1CCOC(=O)c1ccc(C(F)(F)F)cc1,5.95% (inactive)
16,Oc1ccccc1/C=N/n1c(-c2cccs2)n[nH]c1=S,15.8% (active)
17,Cc1ccc(NC(=O)CSCC(=O)N2CCOCC2)cc1,1.18% (inactive)
18,c1ccc(-n2nc3ccccc3n2)cc1,1.16% (inactive)
19,COc1cccc(C(=O)NNC(=O)c2ccccc2Br)c1,-7.4% (inactive)
20,CCn1nc(C)c(NC(=O)/C=C/c2ccc(OC)c(COc3ccc(Br)cc3)c2)c1C,7.03% (inactive)
21,COc1ccc(/C(O)=C2\C(=O)C(=O)N(Cc3ccco3)C2c2ccc(OC)cc2OC)cc1 (stereo unspecified),-7.3% (inactive)
22,CCCc1nc2sc3c(c2c(=O)n1NC(=O)CCCl)CCCC3,2.57% (inactive)

row,SMILES,inhibition
1,O=C1CSC(c2ccc(Cl)cc2)N1 (stereo unspecified),-6.27% (inactive)
2,COc1ccc(C2=NO[C@@H]3C(=O)N(Cc4ccccc4)C(=O)[C@H]23)cc1OC,7.58% (inactive)
3,CC(=O)Nc1cccc(/C(C)=N/NC(=O)c2ccccc2Cl)c1,2.34% (inactive)
4,Cc1ccc(NC(=S)N/N=C2/CCCc3c(C)cc(C)cc32)cc1,0.47% (inactive)
5,CN(C)CCNC(=O)Nc1cccc(Cl)c1Cl,-7% (inactive)
6,O=C(c1ccc(CN2CCOCC2)cc1)N1CCN(c2ccccc2F)CC1,-2.74% (inactive)
7,Cc1ccsc1/C=C1\SC(N2CCOCC2)=NC1=O,-4.07% (inactive)
8,CCOc1cc2[nH]c(=O)n(CCC(=O)NCc3ccc(OC)cc3)c(=O)c2cc1OCC,7.75% (inactive)
9,c1ccc(-c2ccnc3nc(-n4cccc4)nn23)cc1,-2.67% (inactive)
10,CCCCNC(=S)NNC(=O)c1cc(C)on1,-0.6% (inactive)
11,CC1=NN(C(C)C)C(=O)C1,-0.74% (inactive)
12,COC(=O)c1cccc(N(C(=O)c2ccco2)C(C(=O)NC2CCCC2)c2ccco2)c1 (stereo unspecified),-2.29% (inactive)
13,COc1ccccc1NC(=O)C1CCCN(c2cc(C)nc3ncnn23)C1 (stereo unspecified),-5.56% (inactive)
14,Cc1ccccc1OC(=O)Cn1c(C(F)(F)F)nc2ccccc21,-8.85% (inactive)
15,CC1CCC2(CC1)NC(=O)N(CC(=O)c1cccn1C)C2=O (stereo unspecified),4.98% (inactive)
16,CCCOC(=O)c1[nH]c2c(c1C)C(=O)CC(c1cccs1)C2 (stereo unspecified),3.13% (inactive)
17,Cc1ccc(CCN2CC(C(=O)O)CC2=O)cc1 (stereo unspecified),-3.41% (inactive)
18,COC(=O)Nc1sc2nc(C)cc(C)c2c1-n1cccc1,-5.41% (inactive)
19,S=c1[nH]nc(CSCc2ccc(Cl)cc2Cl)n1-c1ccccc1,8.29% (inactive)
20,Nn1c(Cc2cccc3ccccc23)nnc1SCC(=O)N1CC(=O)Nc2ccccc21,5.41% (inactive)
21,CC(C)CC(N=C1NC(C)(C)Cc2ccccc21)C(=O)O (stereo unspecified),0.51% (inactive)
22,COc1ccc2c(c1)C(C)=CC(C)(C)N2C(=O)Nc1ccccc1,6.35% (inactive)

row,SMILES,inhibition
1,O=C(NCCc1ccccn1)c1cc(C(=O)C2CCCCC2)c[nH]1,1.78% (inactive)
2,Nc1ccc(C(=O)OCC(=O)NC2CCCc3ccccc32)cc1[N+](=O)[O-] (stereo unspecified),-2.7% (inactive)
3,Cc1cc(=O)oc2cc(OC(C)C(=O)Nc3ccc(N4CCOCC4)cc3)ccc12 (stereo unspecified),8.06% (inactive)
4,CCCCc1nnc(NC(=O)CSc2nc(C)cc(=O)[nH]2)s1,0.99% (inactive)
5,Cc1cc2nc(C)n(CCCNC(=O)Nc3ccccc3)c2cc1C,-0.81% (inactive)
6,Cc1ccc(N2C(=O)CC(Sc3ncn[nH]3)C2=O)cc1 (stereo unspecified),0.58% (inactive)
7,CN(C)/C=C(/C(=O)c1ccc(Cl)cc1)S(=O)(=O)c1ccccc1,-11.6% (inactive)
8,O=C(Nc1ccccc1[N+](=O)[O-])C1C(c2ccccc2)=C1c1ccccc1,2.26% (inactive)
9,Clc1ccc(COn2c(-c3ccc(Cl)cc3Cl)nc3ncccc32)cc1,1.17% (inactive)
10,Cc1cccc(C)c1NC(=O)CCS(=O)(=O)c1cccc2nsnc12,7.08% (inactive)
11,CC(C)CNC(=S)NNC(=O)c1nn(C)cc1Cl,7.68% (inactive)
12,CSc1cc(C)n(-c2ccccc2C)c(=S)c1C(C)=O,-5.85% (inactive)
13,CN(C)Cc1ccccc1C1(O)c2ccccc2CSc2ccccc21 (stereo unspecified),2.27% (inactive)
14,C=C(C)CNC(=S)/N=c1\scc(C)n1CC,-8.88% (inactive)
15,CS(=O)(=O)N1CCN(c2cccc(Cl)n2)CC1,-3.22% (inactive)
16,Oc1ccc(CNc2ccccc2O)cc1,-12.7% (inactive)
17,O=S(=O)(N1CCOCC1)N1CCN(c2ccccc2F)CC1,20.7% (active)
18,O=C(CNC(=O)c1cc2c(s1)CCC2)Nc1ccccc1Br,-5.12% (inactive)
19,O=C(COc1ccc(Cl)cc1)N1CCN(S(=O)(=O)c2ccc(Cl)cc2)CC1,0.78% (inactive)
20,CC(C)C(=O)NC(NC(=S)NC1CCS(=O)(=O)C1)C(Cl)(Cl)Cl (stereo unspecified),2.04% (inactive)
